Marburg entry inh – blocks Marburg virus binding to or entry into cells. Marburg virus pseudotyped entry inhibition, cell reporter. Potency, µM (series often up to 37.8 µM), most hits filed as inhibitors. 1.8% of 300,000 active; calls by dose curve; tested in HEK293 cells
HCMV antiviral – blocks human cytomegalovirus replication. HFF cells, HCMV-luciferase reporter, 72 h; hits give low values. activity change, negative = inhibition, % at 57.5 µM. 4.5% of 410,000 active; in the data active = activity change below about -60%; inconclusive = no clear call, values can overlap the other calls; inactive = above about -39%
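Steps: HFFs plated, 16 h 37C; compounds added; HCMV-luciferase added to MOI 1 PFU/cell; 72 h 37C; OneGlo reagent, 5 min room temperature; luminescence read, normalized to controls.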
VACV Venus inh – vaccinia inhibition (Venus reporter); Vaccinia virus Venus reporter expression, fluorescence; Potency, µM (series often up to 36.5 µM), most hits filed as inhibitors; 0.46% of 330,000 active; calls by dose curve; tested in A549 cells; also: nearly all actives have a fitted effect of over 30% in size
LASV entry inh – Lassa virus entry inhibition; Lassa virus pseudotype entry inhibition, cell reporter; AID 540256; Potency, µM (highest dose often 37.9 µM), usual class: inhibitors; 1.2% of 300,000 active; calls by dose curve; tested in HEK293 cells; also: nearly all actives have a fitted effect of over 50% in size
VACV mCherry inh – vaccinia inhibition (mCherry reporter). Vaccinia virus mCherry reporter infection, fluorescence. 0.63% of 310,000 active. Potency, µM (highest dose often 36.5 µM), usual class: inhibitors. AID 720579; calls by dose curve; tested in A549 cells; also: nearly all actives have a fitted effect of over 35% in size
FMDV inh – foot and mouth disease virus antiviral activity | Potency, µM (doses to about 57.9 µM), actives largely listed as inhibitors | FMDV antiviral cell-based qHTS | 1.2% of 410,000 active; calls by dose curve; tested in HEK293T cells; also: read-out not given here; nearly all actives have a fitted effect of over 45% in size
Each line names hits and unclear results; the compound was inactive in the other large screens. Hits are enriched below; roughly 6.5% of the tested compounds scored in any of these assays.

COc1ccc(/C(O)=C2\C(=O)C(=O)N(c3cc(C)on3)[C@H]2c2ccccc2OC)cc1C	none (no result: HCMV antiviral, VACV Venus inh, LASV entry inh, VACV mCherry inh, FMDV inh)
Cn1nc(C(F)(F)F)c2cc(C(=O)Nc3ccc(F)cc3)sc21	none
Cn1c(=O)c2cc(C(=O)NCCCN3CCN(c4ccc(F)cc4)CC3)sc2c2ccccc21	VACV Venus inh inconclusive, VACV mCherry inh inconclusive, FMDV inh inconclusive
CCOC(=O)N(C)[C@H]1C[C@H]2c3cc(-c4ccccc4C)ccc3CCN2C[C@H]1[C@H](C)O	HCMV antiviral -89.1 (no result: Marburg entry inh, VACV Venus inh, LASV entry inh, VACV mCherry inh, FMDV inh)
CC1OC(O[C@H]2C[C@@H](O)[C@]3(CO)[C@H]4[C@H](O)C[C@]5(C)[C@@H](C6=CC(=O)OC6)CC[C@]5(O)[C@@H]4CC[C@]3(O)C2)C(O)C(O)C1O (stereo partly specified)	VACV Venus inh 0.0035µM, VACV mCherry inh inconclusive (no result: Marburg entry inh, HCMV antiviral, LASV entry inh, FMDV inh)
C[n+]1c(/C=C/c2ccnc3ccccc23)cc(/C=C/c2ccnc3ccccc23)c2ccccc21	none (no result: Marburg entry inh, HCMV antiviral, LASV entry inh, FMDV inh)
CCc1ccc2c(c1)c(=O)c(C(=O)c1ccccc1)cn2CC(=O)Nc1ccc(C)c(Cl)c1	HCMV antiviral -69, VACV Venus inh inconclusive, VACV mCherry inh inconclusive
COc1ccc(CCNC(=O)Cc2c(C)c3cc4c(C)coc4cc3oc2=O)cc1OC	LASV entry inh inconclusive
CCN(C(=O)CSc1ncccc1C(=O)Oc1cccc([N+](=O)[O-])c1)c1cccc(C)c1	FMDV inh 25µM
Cc1cc(C)c2nc(NC(=O)c3ccc4c(=O)n5c(nc4c3)CCCCC5)sc2c1	HCMV antiviral -72 (no result: Marburg entry inh, LASV entry inh)
Cc1ccc(Cn2nnc3c(=O)[nH]c(C4CCN(S(=O)(=O)c5ccccc5)CC4)nc32)cc1	Marburg entry inh inconclusive, LASV entry inh inconclusive (no result: VACV Venus inh, VACV mCherry inh)
COC(=O)CNC(=O)c1cnn(-c2ncc3c(n2)-c2ccccc2CCC3)c1C1CC1	none (no result: Marburg entry inh, HCMV antiviral, LASV entry inh)
CCN(C)C(=O)C1=COC2=NC(=O)N(Cc3ccccc3)CCN12	none (no result: Marburg entry inh, VACV Venus inh, LASV entry inh, VACV mCherry inh, FMDV inh)
CCOC(=O)c1ccc(N2C(=O)c3n[nH]c(-c4ccco4)c3C2c2ccc(C)cc2)cc1 (stereo unspecified)	Marburg entry inh inconclusive, HCMV antiviral -103, LASV entry inh inconclusive, FMDV inh 32µM
COc1ccc(/C=N/Nc2cc(C)nc3ccc(Br)cc23)cc1	Marburg entry inh 4.47µM, HCMV antiviral -98.1, LASV entry inh inconclusive, VACV mCherry inh inconclusive
Cc1nc2ncnn2c(N2CCN(C(c3ccccc3)c3ccccc3)CC2)c1C	HCMV antiviral -69.5, LASV entry inh inconclusive (no result: VACV Venus inh, VACV mCherry inh)
O=C1CC(c2ccccc2F)c2cc3c(cc2N1)CCC3 (stereo unspecified)	Marburg entry inh inconclusive, VACV Venus inh inconclusive, VACV mCherry inh inconclusive, FMDV inh inconclusive
CN(C)c1nc(Nc2ccccc2)nc(N(C)C)n1	Marburg entry inh 3.5µM
O=S(=O)(NC1CCCC1)c1ccc(S(=O)(=O)N2CCCN(Cc3ccccc3)C2)cc1	Marburg entry inh 5.8µM, LASV entry inh inconclusive (no result: VACV Venus inh, VACV mCherry inh)
Cc1ccc(NC(=O)CSCC(=O)NCCc2ccccc2)cc1	none
Cc1cc(C)c(S(=O)(=O)NCc2ccc3c(c2)cc(C)n3C)c(C)c1	HCMV antiviral -93.1 (no result: Marburg entry inh, LASV entry inh)
COc1ccc(/C=C(\C#N)C(=O)NCCc2ccccc2)cc1OCc1ccccc1	Marburg entry inh 11µM, LASV entry inh inconclusive
COc1ccc(-c2nc(-c3ccc(Br)o3)no2)cc1OC	none (no result: Marburg entry inh, LASV entry inh)
O=C(NCc1ccc(F)cc1)c1ccc(N2CCc3ccccc32)c([N+](=O)[O-])c1	Marburg entry inh inconclusive, HCMV antiviral inconclusive, LASV entry inh 18.4µM, FMDV inh inconclusive
Cc1cc(N2CCN(C(c3ccccc3)c3ccccc3)CC2)n2ncnc2n1	HCMV antiviral -97.3, FMDV inh inconclusive
CCCCCCN1C[C@@H](n2cc(-c3ccc(F)cc3)nn2)[C@H](O)C[C@@H]1c1ccc(Cl)cc1	HCMV antiviral -95, VACV Venus inh inconclusive, VACV mCherry inh inconclusive, FMDV inh inconclusive (no result: Marburg entry inh, LASV entry inh)
O=C(CCc1ccccc1)N1CCc2c([nH]c3ccccc23)C1c1ccc(F)cc1 (stereo unspecified)	HCMV antiviral -90.4, LASV entry inh inconclusive (no result: Marburg entry inh)
CCOC(=O)C1(Cc2cccc(OC)c2)CCN(Cc2cccc(OCC)c2O)CC1	Marburg entry inh 7.1µM, HCMV antiviral inconclusive, FMDV inh inconclusive
O=C(c1ccccc1)c1ccc2n1CC[C@H]2C(=O)O	none (no result: HCMV antiviral, VACV Venus inh, LASV entry inh, VACV mCherry inh, FMDV inh)
CN(N=Cc1ccccc1O)C(=O)c1ccccc1N	none (no result: Marburg entry inh, VACV Venus inh, LASV entry inh, VACV mCherry inh, FMDV inh)
O=C(NC1=C(NC2CCS(=O)(=O)C2)C(=O)c2ccccc2C1=O)c1ccccc1 (stereo unspecified)	HCMV antiviral -99, FMDV inh inconclusive (no result: Marburg entry inh, VACV Venus inh, LASV entry inh, VACV mCherry inh)
CCOc1cc(C(=O)N2CCc3c([nH]c4ccccc34)C2c2ccccc2)cc(OCC)c1OCC (stereo unspecified)	LASV entry inh inconclusive (no result: Marburg entry inh)
CC(C)(C)C1=CC(O)(c2ccccc2)C=C(C(C)(C)C)C1=O	HCMV antiviral -60, FMDV inh inconclusive (no result: Marburg entry inh, VACV Venus inh, LASV entry inh, VACV mCherry inh)
O=C(NCc1cccc(C(F)(F)F)c1)O[C@H]1CC[C@@]23CCCN2C(=O)CCC[C@H]3[C@H]1Cc1ccccc1	none (no result: Marburg entry inh, VACV Venus inh, LASV entry inh, VACV mCherry inh, FMDV inh)
COc1ccc(C2CC(=O)CCN2S(=O)(=O)c2ccc(F)cc2)cc1 (stereo unspecified)	none (no result: Marburg entry inh, VACV Venus inh, LASV entry inh, VACV mCherry inh, FMDV inh)
CC(=O)O[C@]1(C(C)=O)CC[C@H]2[C@@H]3C=C(Cl)C4=CC(=O)CC[C@]4(C)[C@H]3CC[C@@]21C	HCMV antiviral inconclusive, FMDV inh inconclusive
CCOC(=O)COc1ccc(C2C(C(=O)OC)=C(C)NC3=C2C(=O)c2ccccc23)cc1Cl (stereo unspecified)	HCMV antiviral -102
COC(=O)c1cccc(C23CC4(C2)[C@H](CN(Cc2ccc(C(F)(F)F)cc2)[C@@H]4c2ccccc2)C3c2ccc(C(F)(F)F)cc2)c1 (stereo partly specified)	HCMV antiviral -94 (no result: Marburg entry inh, LASV entry inh)
CCOc1ccc(Nc2nc(N)c(C(=O)c3ccccc3Cl)s2)cc1	HCMV antiviral -90.3, LASV entry inh inconclusive (no result: Marburg entry inh)
COc1ccc(/C=C2\SC(=S)N(Cc3cccnc3)C2=O)cc1C	Marburg entry inh inconclusive
Fc1ccc(CN(C2=NCCN2)c2c(Cl)cccc2Cl)cc1	Marburg entry inh 18.3µM, LASV entry inh inconclusive (no result: HCMV antiviral, VACV Venus inh, VACV mCherry inh, FMDV inh)
CCOC(=O)CNC(=O)C1c2ccccc2C(=O)N(c2ccc(OC)cc2)C1c1ccc(OC)cc1 (stereo unspecified)	LASV entry inh inconclusive (no result: VACV Venus inh, VACV mCherry inh)
O=[N+]([O-])c1ccc(-c2nc(Cl)c3c(n2)CCCC3)o1	HCMV antiviral -69.0, VACV Venus inh inconclusive, VACV mCherry inh 11.2µM (no result: Marburg entry inh, LASV entry inh)
Nc1c2c(nc3sc4c(c13)CCCC4)CCCCC2	LASV entry inh inconclusive (no result: VACV mCherry inh)
COc1cccc(OCc2cc(C3Nc4ccccc4C(=O)N3Cc3ccco3)ccc2OC)c1 (stereo unspecified)	Marburg entry inh inconclusive, LASV entry inh 8.9µM
COC(=O)c1cc2c(c3c4ccccc4n(S(=O)(=O)c4ccc(OC)cc4)c13)C(=O)N(Cc1ccc(C(F)(F)F)cc1)C2	none (no result: Marburg entry inh, VACV Venus inh, LASV entry inh, VACV mCherry inh, FMDV inh)
Cn1c(=N)n(CC(=O)c2ccccc2)c2ccccc21	Marburg entry inh 2µM, LASV entry inh 7.1µM, VACV mCherry inh inconclusive
c1ccc(-c2[nH]ncc2-c2ccnc(-c3ccc(OCCN4CCOCC4)cc3)c2)nc1	none (no result: Marburg entry inh, HCMV antiviral, VACV Venus inh, VACV mCherry inh, FMDV inh)
CC1CCCCC1S(=O)C1=C(C(=O)O)CCCC1 (stereo unspecified)	none (no result: HCMV antiviral, VACV Venus inh, LASV entry inh, VACV mCherry inh, FMDV inh)
COCCN(C(=O)COC(=O)/C=C/c1ccc(C(F)(F)F)cc1)c1c(N)n(Cc2ccccc2)c(=O)[nH]c1=O	VACV Venus inh inconclusive, LASV entry inh inconclusive, VACV mCherry inh 12.6µM
CC(C)CC(=O)Nc1ccc(Nc2ccccc2)cc1	Marburg entry inh inconclusive, LASV entry inh 3.55µM

Bioassay records: PubChem BioAssay, National Center for Advancing Translational Sciences (NCATS)
